# Several values for one entry are separate records, joined by “and”; a condition that tells them apart may be missing. Equal entries are not always repeated. In all, about 6,400 compounds went through this assay and about 610 (9.5%) were called active. Rule as the data show it: active = activity change below about -70%; inconclusive = no clear call, values can overlap the other calls; inactive = above that. What follows is part of a selection rich in actives, with near analogues and random picks from the rest. Some compounds were tested as several samples or in several runs, with calls that do not always agree.
# Experiment: Toxoplasma gondii ME49Luc growth in HeLa cells, luciferase, no IFN-y, primary screen (AID 1259421)
# Conditions: T. gondii ME49Luc in HeLa, 72 h, stronger effect = lower value, concentration not given here
row,SMILES,"activity change, negative = inhibition"
1,CO[C@H]1/C=C\C=C(/C)C(=O)NC2=CC(=O)C(NCCN(C)C)=C(C[C@@H](C)C[C@H](OC)[C@H](O)[C@@H](C)/C=C(\C)[C@@H]1OC(N)=O)C2=O,-69.9% (inactive) and -80.4% (active)
2,CCCCn1c(=O)c2[nH]c(C34CC5CC(CC3C5)C4)nc2n(CCCO)c1=O,12% (inactive) and -13.1% (inactive)
3,CCn1c2ccccc2c2cc(Nc3ccnc(NCCCN4CCOCC4)n3)ccc21,-53.7% (inactive)
4,CC1(C)Oc2ccc(C#N)cc2[C@H](N2CCCC2=O)[C@H]1O (racemic),17% (inactive)
5,O=C1c2ccccc2C(=O)C1c1ccccc1,-3.55% (inactive)
6,COc1ccc(CNc2nc(N3CCC[C@H]3CO)ncc2C(=O)NCc2ncccn2)cc1Cl,-6.59% (inactive)
7,Nc1nc(=S)c2ncn([C@@H]3O[C@H](CO)[C@@H](O)[C@H]3O)c2[nH]1,-79.5% (active)
8,CN([NH2+][O-])C(=O)N[C@@H]1[C@@H](O)[C@H](O)[C@@H](CO)O[C@@H]1O,-1.36% (inactive)
9,O=C(/C=C/c1ccccc1)NC(NC(=S)Nc1cccc2cccnc12)C(Cl)(Cl)Cl (stereo not given),0.586% (inactive)
10,CC(=O)O[C@H]1Cc2ccccc2N(C(N)=O)c2ccccc21,8.82% (inactive)
11,O=C(O)c1cc(N=Nc2ccc(O)c(C(=O)O)c2)ccc1O,7.94% (inactive)
12,CC(C)=CCc1c(O)cc2oc(C)cc(=O)c2c1O,1.96% (inactive)
13,O=C(Nc1cc(C(F)(F)F)cc(C(F)(F)F)c1)c1cc(Cl)ccc1O,-83.9% (active)
14,N[C@H](C(=O)O)[C@@H]1CC(Cl)=NO1,-72.2% (active)
15,Cc1[nH]c(=O)c(C#N)cc1-c1ccncc1,46.4% (inactive) and 9.05% (inactive)
16,CN(C)C(=O)Nc1cccc(-c2ccc(N(C)C)cc2)c1,27.1% (inactive)
17,CC(C)(C#N)c1ccc(N2C(=O)OCc3cnc4ccc(-c5cnc6ccccc6c5)cc4c32)cc1,-90.7% (active)
18,CC(C)NC(=O)COc1cccc(-c2nc(Nc3ccc4[nH]ncc4c3)c3ccccc3n2)c1,-49.1% (inactive)
19,C=CCN1CCN(c2nc3ccccc3nc2C#N)CC1,-7.28% (inactive) and 5.54% (inactive)
20,Nc1cccc2c(=O)[nH][nH]c(=O)c12,7.31% (inactive)
21,CCC[C@@H]1C[C@@H](C(=O)N[C@@H]([C@H]2O[C@H](SC)[C@H](O)[C@@H](O)[C@@H]2O)[C@@H](C)O)N(C)C1,0.0317% (inactive)
22,CN(C)CC/C=C1/c2ccccc2Sc2ccc(Cl)cc21,-62.1% (inactive) and 35.6% (inactive)
23,OC(CCl)CN1CC[N+]2(CC1)CC[N+]1(CCN(CC(O)CCl)CC1)CC2 (stereo not given),9.78% (inactive)
24,CC(=O)c1ccc2c(c1)[C@H](NC(=O)c1ccc(F)c(Cl)c1)[C@H](O)C(C)(C)O2,-1.26% (inactive)

row,SMILES,"activity change, negative = inhibition"
1,C[C@H]1[C@H](C)CC[C@]2(C(=O)O)CC[C@]3(C)C(=CC[C@@H]4[C@@]5(C)C[C@@H](O)[C@H](O)[C@@](C)(CO)[C@@H]5CC[C@]43C)[C@H]12,-67.1% (inactive) and -6.04% (inactive)
2,COC(=O)c1cc(Cl)ccc1OC,1.3% (inactive)
3,CC(=O)O[C@@H]1c2c(ccc3ccc(=O)oc23)OC(C)(C)[C@@H]1OC(=O)CC(C)C,-2.35% (inactive)
4,CO[C@H]1CC(O[C@@H]2/C(C)=C/C[C@@H]3C[C@@H](C[C@]4(CC[C@H](C)[C@@H](C5CCCCC5)O4)O3)OC(=O)[C@@H]3C=C(C)/C(=N/O)[C@H]4OC/C(=C\C=C\[C@@H]2C)[C@]43O)O[C@@H](C)C1O (stereo not given in full),-64.5% (inactive) and -40.6% (inactive)
5,CCCCC(=O)O[C@]1(C(=O)CO)[C@@H](C)CC2C3CCC4=CC(=O)C=C[C@]4(C)[C@@]3(F)C(O)C[C@@]21C (stereo not given in full),1.05% (inactive)
6,O=C(O)CCC(=O)O,-23.1% (inactive)
7,CO/N=C(/C(=O)N[C@@H]1C(=O)N2C(C(=O)O)=C(C[n+]3cccc4c3CCC4)CS[C@H]12)c1csc(N)n1,14.5% (inactive)
8,OC[C@H]1O[C@@H](n2cnc3c(NC4CCCC4)nc(Cl)nc32)[C@H](O)[C@@H]1O,3.31% (inactive)
9,C#C[C@]1(O)CCC2C3CCc4cc(OC5CCCC5)ccc4C3CC[C@@]21C (stereo not given in full),33.4% (inactive)
10,C[C@@H](Oc1cc(-n2cnc3ccc(CN4CCN(C)CC4)cc32)sc1C(N)=O)c1ccccc1C(F)(F)F,-75.7% (active)
11,CC(=O)O[C@H]1C(=O)[C@@]2(C)[C@H]([C@H](OC(=O)c3ccccc3)[C@]3(O)C[C@H](OC(=O)[C@H](O)[C@@H](NC(=O)c4ccccc4)c4ccccc4)C(C)=C1C3(C)C)[C@]1(OC(C)=O)CO[C@@H]1C[C@@H]2O,-84.9% (active) and -74.8% (active)
12,CC(O)CCCCn1c(=O)c2c(ncn2C)n(C)c1=O (stereo not given),-6.61% (inactive)
13,COc1ccc(-c2nc3ccc(C4=NNC(=O)CC4C)cc3[nH]2)cc1 (stereo not given),21.8% (inactive)
14,COc1cc2ncc(-c3ccccc3)nc2cc1OC,-82.6% (active)
15,CC(C)C[C@H](N[C@@H](Cc1cncn1Cc1cc(Cl)cc(Cl)c1)C(=O)O)C(=O)O,6.67% (inactive)
16,Cc1cccc(/C=C/c2ccccc2)n1,35.7% (inactive)
17,C=C1C[C@]23C[C@@]1(O)CC[C@H]2[C@@]12C=C[C@H](O)[C@@](C)(C(=O)O1)[C@H]2[C@@H]3C(=O)O,13.1% (inactive)
18,CCc1cc(-c2n[nH]c(C)c2-c2ccc3c(c2)OCCO3)c(O)cc1O,-16.3% (inactive)
19,CC(=O)[C@@]12O[C@](C)(c3ccccc3)O[C@@H]1CC1C3CCC4=CC(=O)CC[C@]4(C)C3CC[C@@]12C (stereo not given in full),-11.3% (inactive)
20,O=C(Nc1cc(Cl)cc(Cl)c1O)c1c(O)c(Cl)cc(Cl)c1Cl,1.68% (inactive)
21,Cc1ccccc1N=C(N)Nc1ccccc1C,5.45% (inactive) and 4.9% (inactive)
22,C#C[C@]1(O)CCC2C3CCc4cc(OC)ccc4C3CC[C@@]21C (stereo not given in full),7.57% (inactive)
23,CC(=O)[C@H]1CCC2C3C[C@H](C)C4=CC(=O)CC[C@]4(C)C3[C@@H](O)C[C@@]21C (stereo not given in full),-2.39% (inactive)
24,CNC(=O)[C@@H](NC(=O)[C@H](CC(C)C)[C@H](O)C(=O)NO)C(C)(C)C,11.5% (inactive)

row,SMILES,"activity change, negative = inhibition"
1,CN1CCCC(CN2c3ccccc3Sc3ccccc32)C1 (stereo not given),11.8% (inactive) and 21.2% (inactive)
2,N#C/C(=C(/N)Sc1ccc(N)cc1)c1ccccc1C(F)(F)F,7.26% (inactive)
3,Cn1c(=O)cc(N2CCCC(N)C2)n(Cc2cc(F)ccc2C#N)c1=O (stereo not given),0.449% (inactive)
4,CN(Cc1ccccc1)Cc1ccccc1,16.3% (inactive)
5,C=C[C@@H](C1=CC(=O)C(OC)=C(OC)C1=O)c1ccccc1,-1.89% (inactive)
6,CCCCC(=O)OCC(=O)[C@]1(O)Cc2c(O)c3c(c(O)c2[C@@H](O[C@H]2C[C@H](NC(=O)C(F)(F)F)[C@H](O)[C@H](C)O2)C1)C(=O)c1c(OC)cccc1C3=O,-24.8% (inactive)
7,Nc1nc(NCC2CCC(CNS(=O)(=O)c3cccc4ccccc34)CC2)nc2ccccc12 (stereo not given),-76.7% (active) and -41.2% (inactive)
8,O=c1c(-c2cc(O)c(O)c(O)c2)coc2cc(O)c(O)c(O)c12,8.75% (inactive)
9,O=C1NCc2c1c1c3ccccc3[nH]c1c1[nH]c3ccccc3c21,2.85% (inactive)
10,Cc1cc(Nc2nc(N[C@@H](C)c3ncc(F)cn3)ncc2Cl)n[nH]1,2.85% (inactive)
11,CSc1ccc2c(c1)C(N1CCN(C)CC1)Cc1ccccc1S2 (stereo not given),-82.4% (active) and -87% (active) and -85.3% (active)
12,CN1CCN(C(=O)C2C3CCC(O3)C2C(=O)O)CC1 (stereo not given),3.27% (inactive)
13,C=CC(=O)Nc1ccc2ncnc(Nc3ccc(OCc4cccc(F)c4)c(Cl)c3)c2c1,-52.5% (inactive)
14,Fc1ccc2c(CCNCc3cccc(OCC(F)(F)C(F)F)c3)c[nH]c2c1,38.3% (inactive)
15,O=C(Nc1cn[nH]c1-c1nc2ccc(CN3CCOCC3)cc2[nH]1)NC1CC1,-84.3% (active)
16,COc1cc(N2CCC(N3CCN(C)CC3)CC2)ccc1Nc1ncc(Cl)c(Nc2ccccc2S(=O)(=O)C(C)C)n1,-84.8% (active)
17,C=C1CC2C3C=C(C)C4=CC(=O)CC[C@]4(C)C3CC[C@]2(C)[C@@]1(OC(C)=O)C(C)=O (stereo not given in full),10.5% (inactive) and -22.4% (inactive)
18,O=C(O)CC(=O)C(=O)O,21.8% (inactive)
19,COc1cccc(/C=N/N=C/c2cccc(OC)c2)c1,6.04% (inactive)
20,COC(=O)C1=C(C)NC(C)=C([N+](=O)[O-])[C@@H]1c1ccccc1C(F)(F)F,1.1% (inactive)
21,O=C(Nc1ccccc1)c1cc([N+](=O)[O-])ccc1Cl,14.5% (inactive) and 9.52% (inactive)
22,CN(C)CCOc1ccc(/C(=C(/CCCl)c2ccccc2)c2ccccc2)cc1,-77.6% (active) and -84.8% (active)

# Source: PubChem BioAssay AID1259421 (Broad Institute, 2018)
